The record followed here is PubChem BioAssay (Tox21).

The nature of test [1]: qHTS RealTime-Glo MT Cell Viability Assay in HEK293 cells - 16 hour (AID 1224872). Also: top concentration of the series differs between compounds; nearly all actives have a fitted effect of over 50% in size. The method in brief: (§1)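 Nonlytic real-time viability readout: viable cells convert prosubstrate to NanoLuc substrate, giving luminescence proportional to live cell number. HEK293, 600 cells/well, compound added after 5 h, continuous culture at 37 C.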
Test [2] in a line: qHTS RealTime-Glo MT Cell Viability Assay in HepG2 cells - 8 hour (AID 1224873). Also: nearly all actives have a fitted effect of over 55% in size. An outline of the steps: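 Real-time viability: cells seeded at 600 per well together with NanoLuc and cell-permeant prosubstrate, compounds added after 5 h incubation. Luminescence tracked at 0, 8, 16, 24, 32 and 40 h of exposure.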
For orientation: qHTS replaces the single test concentration by a dilution series.

A short description of test [3]: qHTS RealTime-Glo MT Cell Viability Assay in HEK293 cells - 40 hour (AID 1224874). Also: nearly all actives have a fitted effect of over 50% in size. Particulars: RealTime-Glo luminescence; max response: active compounds read low. The method in brief: (§2)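 Luminescence, which tracks viable cell number through reduction of the prosubstrate to a NanoLuc substrate, was read over continuous 37 C culture. Cells (600/well) were premixed with reagent and rested 5 h before 23 nL of compound in DMSO was pinned.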

Test [4] can be described thus: A CellTox Green Cytotoxicity Assay to monitor cytotoxicity in HEK293 cells - 24 hour (AID 1224875). Also: series mostly up to about 77 µM; nearly all actives have a fitted effect of over 45% in size. The method in brief:
(§3)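 Fluorescence from a DNA-binding dye excluded by viable cells was measured repeatedly in the same HEK293 wells (600 cells/well) during continuous compound exposure at 37 C. Each assay gives one read point: 0, 8, 16, 24, 32 or 40 h.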

Test [5] is described as follows: A CellTox Green Cytotoxicity Assay to monitor cytotoxicity in HepG2 cells - 16 hour (AID 1224876). Also: nearly all actives have a fitted effect of over 45% in size. Also: potency is read from the fitted curve at half-maximal effect. The method in brief: (§4)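 Real-time cytotoxicity: fluorescence of a cell-impermeant cyanine dye binding DNA of dead HepG2 cells, measured repeatedly (0–40 h) during compound exposure at 37 C. Cells seeded 600/well with reagent, dosed after 5 h.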
Test [6] in a line: qHTS RealTime-Glo MT Cell Viability Assay in HepG2 cells - 32 hour (AID 1224877). Also: nearly all actives have a fitted effect of over 55% in size. An outline of the steps:
(§5)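 Luminescence read-out: viable HepG2 cells reduce a prosubstrate to a NanoLuc substrate, giving a signal proportional to live cell number. Reads taken at 0, 8, 16, 24, 32 and 40 h of compound exposure at 37 C.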

The nature of test [7]: A CellTox Green Cytotoxicity Assay to monitor cytotoxicity in HepG2 cells - 24 hour (AID 1224878). Also: nearly all actives have a fitted effect of over 45% in size. Also: potency is read from the fitted curve at half-maximal effect. The method in brief: as §4
A short description of test [8]: A CellTox Green Cytotoxicity Assay to monitor cytotoxicity in HepG2 cells - 40 hour (AID 1224879). Also: nearly all actives have a fitted effect of over 40% in size. Also: potency is read from the fitted curve at half-maximal effect. The method in brief: as §4
The nature of test [9]: qHTS RealTime-Glo MT Cell Viability Assay in HEK293 cells - 0 hour (AID 1224880). Also: top concentration of the series differs between compounds; nearly all actives have a fitted effect of over 45% in size. The method in brief:
as §2

The nature of test [10]: A CellTox Green Cytotoxicity Assay to monitor cytotoxicity in HEK293 cells - 32 hour (AID 1224881). Also: nearly all actives have a fitted effect of over 40% in size. The method in brief:
as §3

A short description of test [11]: A CellTox Green Cytotoxicity Assay to monitor cytotoxicity in HepG2 cells - 0 hour (AID 1224882). Also: nearly all actives have a fitted effect of over 35% in size. The method in brief:
as §4

Test [12] can be described thus: A CellTox Green Cytotoxicity Assay to monitor cytotoxicity in HepG2 cells - 32 hour (AID 1224883). Also: nearly all actives have a fitted effect of over 50% in size. Also: potency is read from the fitted curve at half-maximal effect. An outline of the steps:
as §4

Test [13] can be described thus: A CellTox Green Cytotoxicity Assay to monitor cytotoxicity in HEK293 cells - 8 hour (AID 1224884). Also: nearly all actives have a fitted effect of over 35% in size. The method in brief:
as §3

Test [14] can be described thus: qHTS RealTime-Glo MT Cell Viability Assay in HepG2 cells - 16 hour (AID 1224885). Also: nearly all actives have a fitted effect of over 50% in size. The method in brief:
as §5

Test [15] is described as follows: qHTS RealTime-Glo MT Cell Viability Assay in HEK293 cells - 24 hour (AID 1224886). An outline of the steps:
as §1

Test [16] can be described thus: qHTS RealTime-Glo MT Cell Viability Assay in HEK293 cells - 8 hour (AID 1224887). An outline of the steps: as §2
Test [17] can be described thus: A CellTox Green Cytotoxicity Assay to monitor cytotoxicity in HepG2 cells - 8 hour (AID 1224890). Also: nearly all actives have a fitted effect of over 45% in size. The method in brief:
as §4

Test [18] is described as follows: qHTS assay to identify small molecule antagonists of the estrogen receptor alpha (ER-alpha) signaling pathway using the BG1 cell line in the presence of 0.1 nM 17-beta-estradiol - cell viability counter screen (AID 1259241). Also: nearly all actives have a fitted effect of over 40% in size. The method in brief:
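Live-cell protease activity (CellTiter-Fluor fluorescence, 30 min) was read in the same wells after VM7Luc4E2 cells had been exposed to compounds with 0.1 nM 17beta-estradiol for 22 hr at 37C.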

Test [19] in a line: A CellTox Green Cytotoxicity Assay to monitor cytotoxicity in HEK293 cells - 16 hour (AID 1224888). Also: nearly all actives have a fitted effect of over 35% in size. An outline of the steps:
as §3

The nature of test [20]: qHTS RealTime-Glo MT Cell Viability Assay in HepG2 cells - 0 hour (AID 1224889). Also: nearly all actives have a fitted effect of over 50% in size. An outline of the steps:
as §5

A number with no mark means an inactive call. Records with an inconclusive call do not appear. The source made the active and inactive calls. Calls follow the shape of the dose curve; as a rule, active = well fitted curve in the direction sought with a large enough effect in the repeat runs; inconclusive = weak or mixed curves; inactive = no such curve, though single readings can be large; an effect the other way counts as inactive or inconclusive.
% is scaled to controls: 0 for no effect and ±100 for the full control effect.

Take `O=S(=O)(O)c1cc(S(=O)(=O)O)c2ccc3c(S(=O)(=O)O)cc(S(=O)(=O)O)c4ccc1c2c43`: the activity change, negative = cytotoxicity in [1] is 1.53% [at 15.8 µM]; in [9], 3.1% [at 15.8 µM]; in test [15], 1.56% [at 15.8 µM]; in test [16], -2.93% [at 15.8 µM]; in [18], -2.07% [at 19 µM]. For the same molecule, in [2], the viability change, negative = cytotoxic was 0.921% [at 15.8 µM]. Also, in test [3], the max response was 2.05%. The activity change in test [4] is -0.396% [at 15.8 µM, active compounds read high]. Moreover, the cytotoxicity increase in test [5] is -4.69% [at 15.8 µM]; in [8], -11.4% [at 15.8 µM]; in test [10], -1.7% [at 15.8 µM]; in [12], -9.89% [at 15.8 µM]; in test [13] it was -7.26% [at 15.8 µM]; in test [17] it was 7.21% [at 15.8 µM]. The figures for the activity change, negative = cytotoxic in test [6] and in test [14] were 5.28% [at 15.8 µM] and 2.01% [at 15.8 µM], respectively. Besides, the cytotoxicity is -8.46% [at 15.8 µM] in test [7] and -2.2% [at 15.8 µM] in [11].
In the case of `O=C1OC(=O)c2ccc3c4c(ccc1c24)C(=O)OC3=O`, the Potency result in [1], in [2], in [4], in [5], in test [6] and in test [7] was “inactive” each time. In addition, the Potency result in test [8], in test [9], in test [10], in test [11], in test [12] and in [13] was “inactive” throughout. Also, the Potency entry in test [14], in test [15], in [16], in test [19], in [20] and in [18] was “inactive” in each case. The max response in test [3] was 0.327%.
`CCc1cccc(CC)c1N(COC)C(=O)CS(=O)(=O)O`: the Potency entry in [1], in test [2], in test [4], in [5], in test [6] and in test [7] was “inactive” in each case. The Potency entry in [8], in test [9], in [10], in [11], in test [12] and in [13] was “inactive” in each case. The Potency result in test [14], in test [15], in test [16], in test [20], in test [17] and in test [18] was “inactive” throughout. For the same molecule, the max response in test [3] was 20.8%.
In the case of `CC1(C)C(=O)N(Br)C(=O)N1Br`, the Potency result in [1], in [2], in test [4], in [5], in [6] and in [7] was “inactive” each time. Further, the Potency entry in test [8], in [9], in [10], in [11], in test [12] and in [13] was “inactive” each time. In addition, the Potency entry in [14], in test [15], in [16], in [19], in test [17] and in test [18] was “inactive” in each case. Further, the max response in test [3] is -1.21%.
For the molecule `SCCCCCCCCS`, the Potency entry in [1], in [2], in test [4], in [6], in test [9] and in [10] was “inactive” in each case. In addition, the Potency entry in [11], in test [13], in [14], in [15], in test [16] and in test [19] was “inactive” in each case. The Potency result in test [20] and in test [18] was “inactive” in each case. Moreover, the max response in test [3] was 9.16%. Moreover, the Potency in test [5], in test [7], in test [8] and in test [12] was 19.5 µM (active) in each case.
In the case of `CC1CCCCC1`, the Potency entry in [1], in test [2], in [4], in [5], in [6] and in [7] was “inactive” in each case. Besides, the Potency entry in test [8], in test [9], in test [10], in test [11], in test [12] and in test [13] was “inactive” throughout. Also, the Potency result in test [14], in test [15], in test [16], in test [19], in [20] and in test [17] was “inactive” each time. In test [18], the Potency result is “inactive”. Further, the max response in [3] is 5.61%.
